Measurements as given in PubChem BioAssay (Tox21).
Records with an inconclusive call do not appear. Calls of active or inactive are those of the source. Unless noted, the call rests on the fitted dose curve; in most records, active means well fitted curve in the direction sought with a large enough effect in the repeat runs; inconclusive means weak or mixed curves; inactive means no such curve, though single readings can be large; an effect the other way counts as inactive or inconclusive.

Assays:
[1] = qHTS assay to identify small molecule antagonists of the thyroid receptor (TR) signaling pathway - cell viability counter screen (AID 743064); further: nearly all actives have a fitted effect of over 50% in size
Summary of the method: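 In rat pituitary GH3.TRE-Luc reporter cells co-exposed to compound and 1 nM T3 for 23.5 h, cytotoxicity was assessed with CellTiter-Fluor in the same wells, read by fluorescence.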

[2] = qHTS assay to identify small molecule antagonists of the thyroid receptor (TR) signaling pathway (AID 743065); further: series mostly up to about 70 µM; nearly all actives have a fitted effect of over 55% in size
Summary of the method: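 Antagonism measured as loss of luciferase signal in GH3 cells stably carrying a TRE-luciferase reporter, co-treated with compound and T3 (1 nM final) for 23.5 h at 37 C. Viability was read in the same well by CellTiter-Fluor.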

[3] = test system: thyroid hormone receptor (rat, GH3 cells); assay: qHTS assay to identify small molecule agonists of the thyroid receptor (TR) signaling pathway (AID 743066; calls by dose curve)
[4] = biological target: Estrogen receptor (Homo sapiens) (UniProt P03372); assay: qHTS assay to identify small molecule antagonists of the estrogen receptor alpha (ER-alpha) signaling pathway (AID 743069; active means well fitted curve in the direction sought with a large enough effect in the signal ratio in the repeat runs, not every such curve was filed as active; the % refers to the signal ratio)
Summary of the method: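 Antagonist mode: compounds in DMSO were co-added with 17beta-estradiol to ER-alpha-bla HEK293 cells (2% charcoal-stripped serum) and left 18 h at 37C. Reporter inhibition was measured as FRET fluorescence after 2 h LiveBLAzer substrate at room temperature.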

[5] = qHTS assay to identify small molecule antagonists of the estrogen receptor alpha (ER-alpha) signaling pathway - cell viability counter screen (AID 743074; calls by dose curve;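 further: HEK293 cells carrying ER-alpha-UAS-bla reporter stimulated with 17beta-estradiol; nearly all actives have a fitted effect of over 45% in size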)
[6] = biological target: Estrogen receptor (Homo sapiens) (UniProt P03372); assay: qHTS assay to identify small molecule agonists of the estrogen receptor alpha (ER-alpha) signaling pathway (AID 743075; calls by dose curve;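 further: HEK293 GripTite cells with ER-alpha and UAS-driven beta-lactamase reporter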)
[7] = biological target: Estrogen receptor (Homo sapiens) (UniProt P03372); assay: qHTS assay to identify small molecule agonists of the estrogen receptor alpha (ER-alpha) signaling pathway using the BG1 cell line (AID 743079); further: nearly all actives have a fitted effect of over 20% in size
[8] = qHTS assay to identify small molecule antagonists of the estrogen receptor alpha (ER-alpha) signaling pathway using the BG1 cell line (AID 743080; calls by dose curve;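 further: BG1 cells stimulated with 17beta-estradiol alongside compound; series mostly up to about 70 µM; nearly all actives have a fitted effect of over 25% in size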)
Summary of the method: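 BG1Luc4E2, endogenous ER-alpha, 4xERE-luc; 5 d charcoal-stripped FBS, phenol red free; 24 h plating; cpd + 17beta-estradiol 21.5 h, 37 C/5% CO2; CellTiter-Fluor viability 30 min, then ONE-Glo luciferase 30 min RT.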

[9] = qHTS assay to identify small molecule antagonists of the estrogen receptor alpha (ER-alpha) signaling pathway using the BG1 cell line - cell viability counter screen (AID 743081);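 further: compound given together with 17beta-estradiol as the ER stimulus; series mostly up to about 70 µM; nearly all actives have a fitted effect of over 45% in size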
Aromatase (Homo sapiens) = Aromatase (Homo sapiens) (UniProt P11511); assay: qHTS assay to identify aromatase inhibitors (AID 743083); further: series mostly up to about 70 µM; nearly all actives have a fitted effect of over 55% in size
[10] = qHTS assay to identify aromatase inhibitors - cell viability counter screen (AID 743084);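 further: cells stimulated with testosterone during compound exposure; nearly all actives have a fitted effect of over 55% in size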
[11] = biological target: Aryl hydrocarbon receptor (Homo sapiens) (UniProt P35869); assay: qHTS assay to identify small molecule that activate the aryl hydrocarbon receptor (AhR) signaling pathway (AID 743085);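 further: HG2L7.5c1 human HepG2 liver cells with stably integrated DRE-driven firefly reporter; series mostly up to about 70 µM; nearly all actives have a fitted effect of over 15% in size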
Summary of the method: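 AhR agonist activity is inferred from enhanced light output of a DRE-controlled firefly luciferase reporter in HepG2 cells, measured with ONE-Glo following 24 h treatment at 37C.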

[12] = qHTS assay to identify small molecule that activate the aryl hydrocarbon receptor (AhR) signaling pathway - cell viability counter screen (AID 743086);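 further: HepG2 liver cells carrying the AhR DRE luciferase reporter; series mostly up to about 70 µM; nearly all actives have a fitted effect of over 45% in size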
Summary of the method: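 Cytotoxicity counter screen: CellTiter-Fluor signal (30 min, 37 C) in 4000 HepG2 cells/well carrying the DRE-luciferase reporter, following 24 h compound exposure at 37 C.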

[13] = biological target: Peroxisome proliferator-activated receptor gamma (Homo sapiens) (UniProt P37231); assay: qHTS assay to identify small molecule agonists of the peroxisome proliferator-activated receptor gamma (PPARg) signaling pathway (AID 743094; active means well fitted activation curve with a large enough effect in the signal ratio in the repeat runs, not every such curve was filed as active; the % refers to the signal ratio)
Summary of the method: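 Cell-based bla reporter, HEK293H background, PPARg-driven UAS. Pre-incubation 5 h, 37C, 5% CO2. Compound 17 h, 37C. Substrate 1 h RT; fluorescence.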

[14] = biological target: Peroxisome proliferator-activated receptor gamma (Homo sapiens) (UniProt P37231); assay: qHTS assay to identify small molecule antagonists of the peroxisome proliferator-activated receptor gamma (PPARg) signaling pathway (AID 743191; calls by dose curve; further: series mostly up to about 63 µM; nearly all actives have a fitted effect of over 30% in size)
Summary of the method: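 Beta-lactamase reporter under UAS control in HEK293H PPARg-bla cells; compound treatment 17 h at 37C. Read-out: fluorescence intensity after 1 h room-temperature incubation with LiveBLAzer B/G FRET substrate.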

[15] = qHTS assay to identify small molecule antagonists of the peroxisome proliferator-activated receptor gamma (PPARg) signaling pathway - cell viability counter screen (AID 743194); further: nearly all actives have a fitted effect of over 55% in size
Summary of the method: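 Viability was measured as CellTiter-Glo luminescence in GeneBLAzer PPARg UAS-bla HEK293H cells. These cells had been exposed 17 h at 37 C to compounds together with rosiglitazone at 50 nM final, with the beta-lactamase readout taken in the same wells.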

[16] = qHTS assay for small molecule agonists of the antioxidant response element (ARE) signaling pathway (AID 743202; active means well fitted activation curve with a large enough effect in the signal ratio in the repeat runs, not every such curve was filed as active; the % refers to the signal ratio)
Summary of the method: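 After 16 hours of compound treatment at 37 C, HepG2 cells with a stably integrated ARE-driven beta-lactamase reporter were loaded 2 hours at room temperature with LiveBLAzer B/G FRET substrate and fluorescence intensity measured.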

[17] = qHTS assay for small molecule agonists of the antioxidant response element (ARE) signaling pathway - cell viability counter screen (AID 743203; calls by dose curve; further: nearly all actives have a fitted effect of over 55% in size)
Summary of the method: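 Measured in the same wells as the beta-lactamase ARE reporter, this read-out is CellTiter-Glo luminescence from HepG2 ARE-bla cells given compounds for 16 hrs.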

[18] = qHTS assay for small molecule activators of the heat shock response signaling pathway (AID 743210; active means well fitted activation curve with a large enough effect in the signal ratio in the repeat runs, with a control signal flat, not every such curve was filed as active; the % refers to the signal ratio; further: series mostly up to about 63 µM)
Summary of the method: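 Compound exposure lasted 5 h at 37 C in HeLa cells carrying a heat-shock-element-driven beta-lactamase reporter. Read-out: fluorescence intensity after 2.5 h room-temperature loading with LiveBLAzer B/G FRET substrate.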

[19] = qHTS assay for small molecule activators of the heat shock response signaling pathway - cell viability counter screen (AID 743209); further: nearly all actives have a fitted effect of over 50% in size
Summary of the method: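 Same-well multiplex: after 2.5 h room-temperature incubation with LiveBLAzer B/G substrate and fluorescence reading, CellTiter-Glo reagent was added to HSE-bla HeLa cells that had received compound for 5 h at 37 C; luminescence read after 30 min.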

Measured: Potency

Estrogen receptor (Homo sapiens), sequence (P03372 whole entry, looked up): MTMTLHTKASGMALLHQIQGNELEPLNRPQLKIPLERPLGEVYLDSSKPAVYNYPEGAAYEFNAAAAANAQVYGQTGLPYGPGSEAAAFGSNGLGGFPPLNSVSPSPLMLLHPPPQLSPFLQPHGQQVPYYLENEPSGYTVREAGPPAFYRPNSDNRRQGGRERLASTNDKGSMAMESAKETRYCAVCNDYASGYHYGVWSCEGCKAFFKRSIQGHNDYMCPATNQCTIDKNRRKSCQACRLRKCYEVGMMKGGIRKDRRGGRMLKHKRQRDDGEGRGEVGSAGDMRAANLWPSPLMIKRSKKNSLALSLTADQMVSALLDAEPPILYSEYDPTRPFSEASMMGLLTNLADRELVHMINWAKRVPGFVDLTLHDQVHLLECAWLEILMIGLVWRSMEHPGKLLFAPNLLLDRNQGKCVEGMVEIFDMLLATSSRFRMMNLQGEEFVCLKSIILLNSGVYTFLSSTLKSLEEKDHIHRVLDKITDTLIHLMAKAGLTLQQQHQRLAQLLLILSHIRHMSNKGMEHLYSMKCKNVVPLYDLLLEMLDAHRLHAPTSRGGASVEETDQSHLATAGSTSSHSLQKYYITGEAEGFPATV
Aromatase (Homo sapiens), sequence (P11511 whole entry, looked up): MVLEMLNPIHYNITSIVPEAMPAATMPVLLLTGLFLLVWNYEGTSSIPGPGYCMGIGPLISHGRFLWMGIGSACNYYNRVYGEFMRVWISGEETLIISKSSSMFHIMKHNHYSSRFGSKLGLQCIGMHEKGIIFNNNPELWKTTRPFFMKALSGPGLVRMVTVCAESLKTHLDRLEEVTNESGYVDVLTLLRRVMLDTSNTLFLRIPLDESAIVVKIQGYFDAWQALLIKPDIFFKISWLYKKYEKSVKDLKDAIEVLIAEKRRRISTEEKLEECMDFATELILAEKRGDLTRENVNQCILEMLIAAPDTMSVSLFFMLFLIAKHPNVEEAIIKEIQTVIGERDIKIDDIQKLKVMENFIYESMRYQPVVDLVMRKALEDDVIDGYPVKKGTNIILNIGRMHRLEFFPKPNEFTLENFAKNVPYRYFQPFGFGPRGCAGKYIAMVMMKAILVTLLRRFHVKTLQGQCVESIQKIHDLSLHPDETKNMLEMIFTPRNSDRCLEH
Peroxisome proliferator-activated receptor gamma (Homo sapiens), sequence (P37231 whole entry, looked up): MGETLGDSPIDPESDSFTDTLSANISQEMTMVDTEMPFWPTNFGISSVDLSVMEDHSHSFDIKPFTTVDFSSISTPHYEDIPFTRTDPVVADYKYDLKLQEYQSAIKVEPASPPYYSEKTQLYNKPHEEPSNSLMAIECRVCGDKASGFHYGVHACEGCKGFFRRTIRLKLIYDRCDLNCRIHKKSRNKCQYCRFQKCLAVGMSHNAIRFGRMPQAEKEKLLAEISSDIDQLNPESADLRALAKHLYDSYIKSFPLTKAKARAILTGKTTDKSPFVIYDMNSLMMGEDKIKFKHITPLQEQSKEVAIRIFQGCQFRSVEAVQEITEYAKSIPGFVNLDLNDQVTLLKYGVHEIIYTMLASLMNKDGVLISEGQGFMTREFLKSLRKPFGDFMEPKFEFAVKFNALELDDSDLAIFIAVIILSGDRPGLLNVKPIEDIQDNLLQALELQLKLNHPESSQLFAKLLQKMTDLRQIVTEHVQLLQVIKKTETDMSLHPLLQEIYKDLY
Aryl hydrocarbon receptor (Homo sapiens), sequence (P35869 whole entry, looked up): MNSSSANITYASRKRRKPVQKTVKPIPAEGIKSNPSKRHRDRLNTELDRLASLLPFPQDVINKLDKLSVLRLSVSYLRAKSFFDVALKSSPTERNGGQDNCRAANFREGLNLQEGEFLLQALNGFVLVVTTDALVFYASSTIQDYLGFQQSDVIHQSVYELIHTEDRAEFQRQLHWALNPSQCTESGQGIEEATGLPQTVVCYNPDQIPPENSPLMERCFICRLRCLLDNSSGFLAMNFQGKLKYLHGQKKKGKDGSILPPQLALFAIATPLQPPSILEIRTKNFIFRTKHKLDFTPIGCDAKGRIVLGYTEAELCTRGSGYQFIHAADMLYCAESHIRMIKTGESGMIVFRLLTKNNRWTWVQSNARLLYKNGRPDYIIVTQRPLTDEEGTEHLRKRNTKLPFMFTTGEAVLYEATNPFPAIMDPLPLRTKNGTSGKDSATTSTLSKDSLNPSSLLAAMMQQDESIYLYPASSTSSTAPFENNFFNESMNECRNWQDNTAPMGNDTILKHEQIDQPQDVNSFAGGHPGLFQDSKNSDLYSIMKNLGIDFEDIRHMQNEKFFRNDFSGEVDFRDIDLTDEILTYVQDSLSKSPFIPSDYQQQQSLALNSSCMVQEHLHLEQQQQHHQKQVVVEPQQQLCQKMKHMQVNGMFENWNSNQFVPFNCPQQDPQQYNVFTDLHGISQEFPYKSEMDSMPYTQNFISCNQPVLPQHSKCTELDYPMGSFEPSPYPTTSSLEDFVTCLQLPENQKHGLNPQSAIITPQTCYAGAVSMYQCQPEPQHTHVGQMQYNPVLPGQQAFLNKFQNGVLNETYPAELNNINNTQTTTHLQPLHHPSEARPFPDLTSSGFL

COS(C)(=O)=O
not listed: [19]
inactive: all other assays above

OC[C@H]1O[C@@](CO)(O[C@H]2O[C@H](CO)[C@@H](O)[C@H](O)[C@H]2O)[C@@H](O)[C@@H]1O
not listed: [14] | [15]
inactive: all other assays above

CCC(O)OC(O)CC (stereo unspecified)
not listed: [14]
inactive: all other assays above

CCCCCCOCCO
not listed: [14] | [19]
inactive: all other assays above

CC(=O)c1ccccc1
not listed: [14]
inactive: all other assays above

C=C(C)C(=O)O[C@H]1C[C@@H]2CC[C@@]1(C)C2(C)C
not listed: [14] | [15] | [19]
inactive: all other assays above

C#CCN(C)Cc1ccccc1
not listed: [14] | [15] | [19]
inactive: all other assays above

O=C(O)CCCC[C@@H]1SC[C@@H]2NC(=O)N[C@@H]21
not listed: [15]
inactive: all other assays above
